# About 14,000 (4.5%) of roughly 310,000 compounds showed an effect of 50% or more. The effect is printed as a negative number. For the sample, strong results were picked, then their nearest neighbours and some compounds at random.
# Molecular target: human ether-à-go-go-related gene (hERG) potassium channel (human, UniProt Q12809)
# Assay: primary screen, population patch clamp on CHO cells stably expressing hERG; higher = less effect of the substance
# 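Further: peak tail current of the secondary pulse compared with the same well before compound.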
# Chain of human ether-à-go-go-related gene (hERG) potassium channel (Q12809 whole entry, looked up): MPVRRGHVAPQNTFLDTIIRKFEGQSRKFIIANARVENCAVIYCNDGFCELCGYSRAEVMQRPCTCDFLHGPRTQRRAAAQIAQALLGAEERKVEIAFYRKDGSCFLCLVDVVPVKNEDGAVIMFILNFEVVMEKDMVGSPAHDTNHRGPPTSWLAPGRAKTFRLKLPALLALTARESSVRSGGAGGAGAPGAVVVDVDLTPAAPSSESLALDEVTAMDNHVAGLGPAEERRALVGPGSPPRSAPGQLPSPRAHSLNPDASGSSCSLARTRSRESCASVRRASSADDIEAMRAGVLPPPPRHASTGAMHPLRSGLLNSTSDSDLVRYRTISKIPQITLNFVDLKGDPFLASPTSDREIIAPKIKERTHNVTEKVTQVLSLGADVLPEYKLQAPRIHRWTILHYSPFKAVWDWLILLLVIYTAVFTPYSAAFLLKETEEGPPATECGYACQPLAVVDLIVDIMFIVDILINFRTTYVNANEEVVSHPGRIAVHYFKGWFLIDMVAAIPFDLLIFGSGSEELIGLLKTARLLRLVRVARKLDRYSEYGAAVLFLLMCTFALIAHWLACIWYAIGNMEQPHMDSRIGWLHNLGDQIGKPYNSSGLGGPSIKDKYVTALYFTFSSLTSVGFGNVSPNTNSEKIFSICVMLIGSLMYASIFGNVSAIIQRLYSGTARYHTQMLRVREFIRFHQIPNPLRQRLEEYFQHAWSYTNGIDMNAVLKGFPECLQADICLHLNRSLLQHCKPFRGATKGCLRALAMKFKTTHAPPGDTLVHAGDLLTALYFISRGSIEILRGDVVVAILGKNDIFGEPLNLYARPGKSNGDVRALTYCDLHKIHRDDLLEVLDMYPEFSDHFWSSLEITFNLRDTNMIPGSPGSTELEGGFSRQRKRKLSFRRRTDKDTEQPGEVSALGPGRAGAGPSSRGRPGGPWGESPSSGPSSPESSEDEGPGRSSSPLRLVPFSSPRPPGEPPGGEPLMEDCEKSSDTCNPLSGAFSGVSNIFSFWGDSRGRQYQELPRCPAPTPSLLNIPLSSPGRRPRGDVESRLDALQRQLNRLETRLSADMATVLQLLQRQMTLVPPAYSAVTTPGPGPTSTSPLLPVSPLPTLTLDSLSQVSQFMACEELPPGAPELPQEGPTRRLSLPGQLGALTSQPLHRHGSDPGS
row,Structure (SMILES),"hERG current change (%, negative = inhibition) at 10uM"
1,C=CCN1C(=O)NC(c2ccc(OC)cc2)(C(F)(F)F)S/C1=C(\C#N)c1nnc(N2CCOCC2)n1-c1ccccc1 (stereo not shown),-62.4%
2,CN(Cc1ccccc1)Cc1nc2c(c(=O)n(C)c(=O)n2C)n1CCc1ccccc1,-48.3%
3,N=c1c2c3c(sc2nc2n1CCCCC2)CCCC3,-45.2%
4,COCCn1c(SCC(=O)N2CCCC2)nc2c([nH]c3ccccc32)c1=O,-61.3%
5,O=C(C[n+]1ccn(CCCNP2(=O)C=C(c3ccccc3)OC(c3ccccc3)=C2)c1)c1cccs1.[Br-],-44.7%
6,O=C(CCO)c1ccc(O)cc1,10.6%
7,Clc1ccc2[nH]c3c(NCCN4CCOCC4)ncnc3c2c1,-61.8%
8,Cc1csc(NC(=O)C2C3C=CC(C3)C2C(=O)O)n1 (stereo not shown),-6.11%
9,Cc1nnc(C)n1N,12.1%
10,O=C(Nc1ccccc1Cl)N1CCN(c2ccc3nncn3n2)CC1,-23.2%
11,Cl.Fc1ccc(COc2ccccc2CNCc2ccncc2)cc1,-32.6%
12,COc1ccccc1/C=C/C(=O)N1CCC(c2ccccc2)C1 (stereo not shown),-4.29%
13,O=C(COc1ccc(-c2ccccc2)cc1)N/N=C/c1cccnc1,7.95%
14,CCOc1ccc(S(=O)(=O)NCCC(=O)NC2CCN(Cc3ccccc3)CC2)cc1,-21.8%
15,COC(=O)[C@H]1Cc2c([nH]c3ccccc23)[C@H](c2ccccc2)N1,5.76%
16,Cc1ccccc1C(=O)c1cccn1CC(=O)NCCCN1CCc2ccccc2C1,-78.6%
17,CN(Cc1ccco1)C(=O)C1CCCN(c2ncnc3c2nc2n3CCCCC2)C1 (stereo not shown),5.57%
18,CN(C)CCN(C(=O)c1ccc2ccccc2c1)c1nc2cc3c(cc2s1)OCCO3.Cl,7.59%
19,COc1ccc2oc(C(=O)CCC(=O)O)c(N)c2c1,4.93%
20,O=C(CCc1nnc2ccc(NCCCN3CCCC3=O)nn12)NCc1ccccc1Cl,-1.05%
21,CCc1nnc(NC(=O)CSc2nnc(C(C)NC(=O)c3ccccc3F)n2C)s1 (stereo not shown),9.22%
22,COC(=O)c1ccc(/C=C2/SC(=S)N(CCCC(=O)Nc3ccccn3)C2=O)cc1,15.4%

row,Structure (SMILES),"hERG current change (%, negative = inhibition) at 10uM"
1,CNC(=O)c1ccc(NC(=O)c2cc(S(=O)(=O)N3CCOCC3)ccc2N2CCCC2)cc1,7.71%
2,COc1cc(/C=N/NC(=O)CCN2CCN(Cc3ccccc3)CC2)cc(OC)c1OC,-29.2%
3,O=C(CCC(=O)c1ccc(F)cc1)Nc1cccc(C(F)(F)F)c1,7.22%
4,CCCCCn1c(NC2CCCCC2)nc2c1c(=O)[nH]c(=O)n2C,-17.6%
5,CC1CCCCN1C(=O)COC(=O)c1cccc(NS(=O)(=O)c2ccccc2)c1 (stereo not shown),0.629%
6,C=CCn1c2ccccc2c2nnc(SC(CC)C(=O)Nc3nc(C)c(C(=O)OCC)s3)nc21 (stereo not shown),-43.9%
7,NC(=O)c1ccsc1NC(=O)COC(=O)C1=NNC(=O)CC1,8.28%
8,CCOc1ccc(C2=Nn3c(nnc3-c3ccccc3OC)SC2)cc1,-63.4%
9,Cc1ccc(C(=O)Nc2ccc(Cl)cn2)cc1S(=O)(=O)N1CCOCC1,-51.4%
10,CCNC(=O)COc1ccc(-c2ccccc2)cc1,-19.4%
11,CCOc1ccc(NC(=O)CSc2nnc(CCNC(=O)c3ccc(OC)cc3)n2CC)cc1,-26.7%
12,O=C1C2CC=CCC2C(=O)N1c1nc2n(n1)C(c1ccccc1)CC(c1ccccc1)N2 (stereo not shown),-52.6%
13,CCOc1ccccc1-n1c(SCC(=O)NC2CCCC2)nnc1-c1ccoc1C,-24%
14,Cc1cccc(C(=O)C2CCOC(C)(C)C2)c1 (stereo not shown),13%
15,CC(NC(=O)c1cc(F)c(F)c(F)c1F)c1ccc(-n2ccnc2)cc1 (stereo not shown),-65.2%
16,CCNC(=O)CSc1nnc(-c2ccc(OC)cc2)n1CC(C)C,-3.51%
17,COc1ccc2nc(C)cc(N3CCN(c4ccccc4)CC3)c2c1,-66.7%
18,CC(=O)Nc1ccc(S(=O)(=O)Nc2c(C)nn(-c3ccccc3)c2C)cc1,-7.68%
19,O=[N+]([O-])c1ccc(N2CCOCC2)cn1,15.4%
20,CC(C)N(C)C(=O)CCc1nnc(CCc2c[nH]c3ccccc23)o1,6.75%
21,CCOc1ccc(-n2cnnn2)cc1S(=O)(=O)Nc1c(C)cccc1C,-19.4%

# From publication PMC4336329 (PLoS ONE, 2015)
